According to the supplement of paper PMC10849652:
Targets with a hit are over-represented here; the source holds about 7,900 in all. About 0.6% of all pairs of compound and target were hits. Unmarked numbers belong to inactive results.

Assays:
Assay in all cases: log2 fold change, soluble protein after heating vs DMSO (PISA); higher = thermal stabilisation; K562 cells, 10 uM, 30 min; active = over 0.2 and 3.5 SD of the protein, either way, in both replicates (recomputed)
[1] = compound: CC[C@@H]1C(=O)N(C)c2cnc(Nc3ccc(C(=O)NC4CCN(C)CC4)cc3OC)nc2N1C1CCCC1
Procedure, shortened: (§1)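 Thermal stability values are relative to control samples and come from duplicates. They are expressed as log2 fold changes. For measurement, K562 cells (2×10^6 cells/mL) received 10 μM compound for 30 min, and aliquots were heated for 3 min over 48°C-58°C, pooled, and extracted at 4°C in PBS with 0.5% NP-40. Soluble protein, the supernatant after 21,000xg for 90 min, was quantified by TMTpro 16plex LC-MS/MS with equalised channel sums.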

volasertib = compound: CC[C@@H]1C(=O)N(C)c2cnc(Nc3ccc(C(=O)N[C@H]4CC[C@H](N5CCN(CC6CC6)CC5)CC4)cc3OC)nc2N1C(C)C [volasertib]
Procedure, shortened: as §1

[2] = compound: CC[C@H](C)N1C=C(C2=C(C=C(C=C21)C3=CN=C(C=C3)N4CCNCC4)C(=O)NCC5=C(C=C(NC5=O)C)C)C
Procedure, shortened: as §1

epoxomicin = compound: CC[C@H](C)[C@@H](C(=O)N[C@@H]([C@@H](C)O)C(=O)N[C@@H](CC(C)C)C(=O)[C@]1(CO1)C)NC(=O)[C@H]([C@@H](C)CC)N(C)C(=O)C [epoxomicin]
Procedure, shortened: as §1

[3] = compound: CCn1c(C(=O)N(C2CC2)C2CC2)cc2c3c(ncn3C)c(Nc3cc(C)n(C)n3)nc21
Procedure, shortened: as §1

[4] = compound: CCn1cc(-c2ccnc3[nH]c(-c4cccc(CN(C)C)c4)cc23)c(-c2ccc(NC(=O)N(C)C)cc2)n1
Procedure, shortened: as §1

[5] = compound: CN(C)CC(=O)Nc1ccc2[nH]c(=O)c3ccccc3c2c1
Procedure, shortened: as §1

rosiglitazone = compound: CN(CCOC1=CC=C(C=C1)C[C@H]2C(=O)NC(=O)S2)C3=CC=CC=N3 (racemic) [rosiglitazone]
Procedure, shortened: as §1

[6] = compound: CN1C2=C(C3=C1C(=O)N(N=C3)CC4=CC(=CC=C4)N)SC(=C2)S(=O)C
Procedure, shortened: as §1

[7] = compound: CN1CCC(CNc2ccc3ncc(-c4cccc(OC(F)(F)F)c4)n3n2)CC1
Procedure, shortened: as §1

saracatinib = compound: CN1CCN(CCOc2cc(OC3CCOCC3)c3c(Nc4c(Cl)ccc5c4OCO5)ncnc3c2)CC1 [saracatinib]
Procedure, shortened: as §1

sotrastaurin = compound: CN1CCN(c2nc(C3=C(c4c[nH]c5ccccc45)C(=O)NC3=O)c3ccccc3n2)CC1 [sotrastaurin]
Procedure, shortened: as §1

alvocidib = compound: CN1CC[C@H](c2c(O)cc(O)c3c(=O)cc(-c4ccccc4Cl)oc23)[C@H](O)C1 [alvocidib]
Procedure, shortened: as §1

Tubastatin A = compound: CN1CCc2c(c3ccccc3n2Cc2ccc(C(=O)NO)cc2)C1 [Tubastatin A]
Procedure, shortened: as §1

[8] = compound: CNC(=O)C1=CC=CC=C1NC2=NC(=NC=C2Cl)NC3=C(C=C(C=C3)N4CCOCC4)OC
Procedure, shortened: as §1

defactinib = compound: CNC(=O)c1ccc(Nc2ncc(C(F)(F)F)c(NCc3nccnc3N(C)S(C)(=O)=O)n2)cc1 [defactinib]
Procedure, shortened: as §1

rucaparib = compound: CNCc1ccc(-c2[nH]c3cc(F)cc4c3c2CCNC4=O)cc1 [rucaparib]
Procedure, shortened: as §1

[9] = compound: CNc1nc(-c2ccc3c(N)n[nH]c3c2)cc(N2C[C@@H](C(=O)NC3CCCCC3)CC[C@H]2C)n1
Procedure, shortened: as §1

encorafenib = compound: COC(=O)N[C@@H](C)CNc1nccc(-c2cn(C(C)C)nc2-c2cc(Cl)cc(NS(C)(=O)=O)c2F)n1 [encorafenib]
Procedure, shortened: as §1

[10] = compound: COC(=O)[C@H](CCSC)NC(=O)C1=C(C=C(C=C1)NC[C@H](CS)N)C2=CC=CC=C2
Procedure, shortened: as §1

Sequence of UniProt O60563 (O60563 whole entry, looked up): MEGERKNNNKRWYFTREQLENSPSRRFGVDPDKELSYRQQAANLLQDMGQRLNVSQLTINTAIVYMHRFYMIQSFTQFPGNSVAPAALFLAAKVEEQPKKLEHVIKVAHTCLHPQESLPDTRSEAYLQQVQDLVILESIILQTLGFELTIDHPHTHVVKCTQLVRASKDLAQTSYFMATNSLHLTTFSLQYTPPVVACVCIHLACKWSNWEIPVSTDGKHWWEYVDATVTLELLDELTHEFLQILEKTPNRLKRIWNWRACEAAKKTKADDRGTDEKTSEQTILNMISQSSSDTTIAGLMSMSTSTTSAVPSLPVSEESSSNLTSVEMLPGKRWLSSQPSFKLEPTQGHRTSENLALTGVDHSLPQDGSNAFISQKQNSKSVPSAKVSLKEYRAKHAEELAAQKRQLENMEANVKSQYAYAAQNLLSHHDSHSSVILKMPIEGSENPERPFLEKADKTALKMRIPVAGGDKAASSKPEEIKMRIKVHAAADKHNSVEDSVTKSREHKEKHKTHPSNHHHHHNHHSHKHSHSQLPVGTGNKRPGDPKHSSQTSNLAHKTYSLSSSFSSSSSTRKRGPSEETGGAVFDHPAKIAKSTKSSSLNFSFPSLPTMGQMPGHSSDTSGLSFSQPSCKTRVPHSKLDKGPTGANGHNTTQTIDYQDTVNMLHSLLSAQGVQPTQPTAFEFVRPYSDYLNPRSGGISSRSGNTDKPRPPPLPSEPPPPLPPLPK
Sequence of UniProt P51790 (P51790 whole entry, looked up): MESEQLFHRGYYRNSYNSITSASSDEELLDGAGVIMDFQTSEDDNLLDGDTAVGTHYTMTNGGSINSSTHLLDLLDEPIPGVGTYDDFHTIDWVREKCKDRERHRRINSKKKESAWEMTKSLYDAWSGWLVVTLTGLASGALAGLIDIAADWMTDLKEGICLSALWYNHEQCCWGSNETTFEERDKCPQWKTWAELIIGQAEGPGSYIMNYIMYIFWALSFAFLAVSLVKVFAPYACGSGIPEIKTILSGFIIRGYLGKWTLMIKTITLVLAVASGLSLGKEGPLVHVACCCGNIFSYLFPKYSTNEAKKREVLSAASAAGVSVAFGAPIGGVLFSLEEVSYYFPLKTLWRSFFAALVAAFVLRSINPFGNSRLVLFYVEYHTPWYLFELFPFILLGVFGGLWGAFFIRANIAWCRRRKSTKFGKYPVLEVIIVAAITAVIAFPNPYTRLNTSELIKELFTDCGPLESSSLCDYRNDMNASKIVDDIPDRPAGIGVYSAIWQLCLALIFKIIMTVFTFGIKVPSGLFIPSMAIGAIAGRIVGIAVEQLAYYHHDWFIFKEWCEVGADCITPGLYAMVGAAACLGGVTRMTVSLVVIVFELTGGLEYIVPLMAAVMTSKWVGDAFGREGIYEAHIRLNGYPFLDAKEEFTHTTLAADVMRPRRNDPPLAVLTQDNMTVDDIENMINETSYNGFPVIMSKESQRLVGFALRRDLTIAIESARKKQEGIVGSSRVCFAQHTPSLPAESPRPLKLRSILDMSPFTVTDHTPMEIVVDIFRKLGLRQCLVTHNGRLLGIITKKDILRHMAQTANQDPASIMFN
Sequence of UniProt P27708 (P27708 whole entry, looked up): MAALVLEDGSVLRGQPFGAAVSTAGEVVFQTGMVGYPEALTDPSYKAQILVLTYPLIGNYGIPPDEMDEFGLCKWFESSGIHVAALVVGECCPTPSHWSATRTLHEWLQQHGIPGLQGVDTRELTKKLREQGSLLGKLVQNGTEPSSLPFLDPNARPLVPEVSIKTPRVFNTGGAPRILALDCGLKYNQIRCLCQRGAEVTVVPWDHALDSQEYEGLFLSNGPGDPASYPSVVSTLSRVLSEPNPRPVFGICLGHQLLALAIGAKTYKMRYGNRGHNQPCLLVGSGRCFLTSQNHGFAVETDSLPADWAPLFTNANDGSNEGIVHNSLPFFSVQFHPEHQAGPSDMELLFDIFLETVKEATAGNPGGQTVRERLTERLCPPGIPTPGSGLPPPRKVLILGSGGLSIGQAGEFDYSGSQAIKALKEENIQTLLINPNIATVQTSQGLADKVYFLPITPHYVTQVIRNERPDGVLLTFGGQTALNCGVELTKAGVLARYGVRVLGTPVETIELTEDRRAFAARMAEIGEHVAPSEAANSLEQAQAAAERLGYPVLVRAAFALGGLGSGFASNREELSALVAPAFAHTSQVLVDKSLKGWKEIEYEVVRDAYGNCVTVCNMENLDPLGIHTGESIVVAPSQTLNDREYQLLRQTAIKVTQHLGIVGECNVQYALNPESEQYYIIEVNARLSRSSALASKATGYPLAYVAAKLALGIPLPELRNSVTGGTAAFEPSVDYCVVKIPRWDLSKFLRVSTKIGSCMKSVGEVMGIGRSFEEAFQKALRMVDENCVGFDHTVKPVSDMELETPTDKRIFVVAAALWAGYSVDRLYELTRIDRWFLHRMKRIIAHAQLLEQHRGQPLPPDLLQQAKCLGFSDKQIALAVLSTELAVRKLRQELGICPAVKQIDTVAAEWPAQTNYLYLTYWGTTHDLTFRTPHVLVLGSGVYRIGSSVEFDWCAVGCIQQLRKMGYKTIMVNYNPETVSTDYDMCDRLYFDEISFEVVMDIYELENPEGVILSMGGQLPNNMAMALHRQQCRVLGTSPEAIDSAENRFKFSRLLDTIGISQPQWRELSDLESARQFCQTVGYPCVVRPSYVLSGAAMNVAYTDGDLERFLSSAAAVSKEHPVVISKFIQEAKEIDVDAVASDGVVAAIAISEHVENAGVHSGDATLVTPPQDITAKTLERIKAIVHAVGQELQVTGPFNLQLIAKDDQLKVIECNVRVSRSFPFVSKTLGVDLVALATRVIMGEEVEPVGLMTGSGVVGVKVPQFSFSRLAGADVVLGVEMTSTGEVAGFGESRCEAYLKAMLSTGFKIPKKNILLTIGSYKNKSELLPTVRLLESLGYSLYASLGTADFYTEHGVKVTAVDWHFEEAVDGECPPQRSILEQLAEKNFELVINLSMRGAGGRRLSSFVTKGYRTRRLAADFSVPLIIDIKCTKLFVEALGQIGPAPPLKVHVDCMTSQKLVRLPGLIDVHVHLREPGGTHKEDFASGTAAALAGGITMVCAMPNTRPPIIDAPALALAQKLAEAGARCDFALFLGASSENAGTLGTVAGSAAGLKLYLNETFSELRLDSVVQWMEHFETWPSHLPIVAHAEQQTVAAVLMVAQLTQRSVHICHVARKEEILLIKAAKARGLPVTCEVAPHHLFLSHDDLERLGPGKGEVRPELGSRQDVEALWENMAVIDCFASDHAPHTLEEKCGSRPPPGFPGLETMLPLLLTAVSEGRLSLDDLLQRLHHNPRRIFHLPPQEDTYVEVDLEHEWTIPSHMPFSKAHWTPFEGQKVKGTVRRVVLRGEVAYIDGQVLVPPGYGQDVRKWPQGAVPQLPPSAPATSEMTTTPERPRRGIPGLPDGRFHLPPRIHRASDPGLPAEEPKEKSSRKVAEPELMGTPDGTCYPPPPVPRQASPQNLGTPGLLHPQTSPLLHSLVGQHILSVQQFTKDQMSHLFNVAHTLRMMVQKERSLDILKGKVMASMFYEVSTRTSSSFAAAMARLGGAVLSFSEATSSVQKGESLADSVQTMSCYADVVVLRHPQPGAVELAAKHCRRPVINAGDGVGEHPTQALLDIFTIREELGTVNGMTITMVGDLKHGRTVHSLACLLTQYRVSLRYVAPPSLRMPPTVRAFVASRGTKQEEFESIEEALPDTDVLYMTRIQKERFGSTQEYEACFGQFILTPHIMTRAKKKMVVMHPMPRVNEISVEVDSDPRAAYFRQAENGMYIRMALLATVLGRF
Sequence of UniProt Q96RR4 (Q96RR4 whole entry, looked up): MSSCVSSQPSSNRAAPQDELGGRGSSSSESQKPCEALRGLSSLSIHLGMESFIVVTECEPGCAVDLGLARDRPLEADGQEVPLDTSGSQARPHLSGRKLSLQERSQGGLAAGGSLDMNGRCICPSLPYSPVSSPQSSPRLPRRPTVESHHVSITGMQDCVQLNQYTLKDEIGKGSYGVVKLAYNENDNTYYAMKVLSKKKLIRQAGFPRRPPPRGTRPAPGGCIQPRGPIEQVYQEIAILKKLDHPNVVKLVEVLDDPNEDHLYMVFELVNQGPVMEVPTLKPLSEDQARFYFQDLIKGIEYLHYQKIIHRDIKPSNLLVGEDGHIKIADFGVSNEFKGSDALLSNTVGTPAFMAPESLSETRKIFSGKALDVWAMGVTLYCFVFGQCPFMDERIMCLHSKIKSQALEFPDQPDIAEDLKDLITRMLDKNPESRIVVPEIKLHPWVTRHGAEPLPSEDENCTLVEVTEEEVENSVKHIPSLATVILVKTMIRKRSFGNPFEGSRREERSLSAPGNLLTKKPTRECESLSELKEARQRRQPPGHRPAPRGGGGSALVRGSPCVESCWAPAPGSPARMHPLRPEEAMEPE
Sequence of UniProt O95319 (O95319 whole entry, looked up): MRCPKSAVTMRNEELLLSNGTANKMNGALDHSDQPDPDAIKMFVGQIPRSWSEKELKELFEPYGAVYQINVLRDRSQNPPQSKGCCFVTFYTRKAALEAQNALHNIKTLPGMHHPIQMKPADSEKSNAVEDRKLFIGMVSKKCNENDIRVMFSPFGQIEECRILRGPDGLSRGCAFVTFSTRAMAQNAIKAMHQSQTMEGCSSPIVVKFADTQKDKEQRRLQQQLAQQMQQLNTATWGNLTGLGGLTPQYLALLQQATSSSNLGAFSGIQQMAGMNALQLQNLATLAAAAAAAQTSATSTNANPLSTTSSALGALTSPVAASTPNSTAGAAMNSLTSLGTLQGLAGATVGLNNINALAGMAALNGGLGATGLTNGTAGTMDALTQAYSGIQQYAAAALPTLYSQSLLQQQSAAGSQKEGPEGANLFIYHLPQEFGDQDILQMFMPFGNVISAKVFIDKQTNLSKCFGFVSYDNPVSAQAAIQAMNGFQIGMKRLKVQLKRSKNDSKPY

Target	log2 fold change [1]	log2 fold change (volasertib)	log2 fold change [2]	log2 fold change (epoxomicin)	log2 fold change [3]	log2 fold change [4]	log2 fold change [5]	log2 fold change (rosiglitazone)	log2 fold change [6]	log2 fold change [7]	log2 fold change (saracatinib)	log2 fold change (sotrastaurin)	log2 fold change (alvocidib)	log2 fold change (Tubastatin A)	log2 fold change [8]	log2 fold change (defactinib)	log2 fold change (rucaparib)	log2 fold change [9]	log2 fold change (encorafenib)	log2 fold change [10]
CELF2 isoform 3 (UniProt O95319)	0.115	-0.028	0.02	0.018	-0.027	0.103	0.006	-0.049	-0.04	0.111	-0.011	0.076	0.036	-0.102	-0.034	0.098	0.125	-0.099	-0.041	-0.032
CLCN3 (UniProt P51790)	0.036	-0.095	-0.037	-0.015	0.013	0.065	0.011	-0.018	-0.051	-0.213	0	0.021	-0.048	-0.14	0.019	0.004	-0.055	-0.057	0.021	-0.06
CCNT1 (UniProt O60563)	0.023	-0.085	0.069	-0.063	0.028	0.035	-0.055	-0.024	0.132	-0.036	-0.005	-0.173	-0.221	0.075	-0.086	-0.213	0.044	0.043	0.163	0.002
C16orf58 (UniProt Q96GQ5)	-0.055	-0.013	-0.005	0.029	0.015	-0.018	0.006	0.039	-0.037	-0.086	0.042	0.04	-0.032	-0.003	-0.005	-0.031	-0.012	-0.063	0.051	-0.02
CAD (UniProt P27708)	0.006	0.009	0.019	0.034	-0.169	-0.08	0.022	0.032	-0.028	-0.458 (active)	-0.112	0.022	0.076	-0.044	-0.211	0.097	0.132	0.052	0.052	-0.051
CLSPN (UniProt Q9HAW4)	-0.017	-0.159	-0.019	0.037	0.062	0.031	-0.048	-0.016	0.04	-0.02	0.076	0.002	-0.102	0.039	0.053	-0.183	-0.11	-0.102	0.031	0.047
CAMKK2 (UniProt Q96RR4)	0.374	0.617 (active)	0.014	0.211	0.114	-0.093	0.145	0.072	-0.008	0.045	0.03	-0.042	0.048	0.105	0.36	-0.104	-0.084	-0.101	0.057	0.057
COQ9 (UniProt O75208)	-0.04	-0.05	0.001	-0.041	-0.022	0.002	0.018	0.025	-0.057	-0.135	-0.009	-0.052	-0.041	-0.045	-0.047	-0.045	0.001	0.042	-0.013	-0.016
